Where “and” joins values, the source holds several entries; their conditions need not be identical. Identical values can stand only once. Records with an inconclusive call do not appear. Calls of active or inactive are those of the source. Calls come from the whole dose curve; as a rule, active = well fitted cell-killing curve with a large enough effect; inconclusive = small, poorly fitted or top-dose-only effect; inactive = no such curve, though single readings can be large or run the other way.
Assay: qHTS of pediatric cancer cell lines to identify multiple opportunities for drug repurposing: Primary screen for SJ-GBM2 cells (AID 1347091)
Conditions: SJ-GBM2 viability, CellTiter-Glo luminescence, 48 h; series mostly up to 46 µM; activity change, negative = cytotoxic: at the top concentration
From the text: Drug repurposing or repositioning has been offered as a strategy for drug development in oncology programs. This approach has special potential for childhood cancers and other rare or orphan diseases, where the expected return on new drug development has been a disincentive to pharmaceuticals.
In this project we exploit the poly-pharmacology of drugs to discover new indications via phenotypic screening of a panel of 19 well-characterized cell lines derived from solid tumors seen in children and adolescents. The goal is to identify approved drugs with previously unrecognized anticancer properties that has the potential to reveal new mechanisms and biological processes involved in carcinogenesis or drug resistance. We employed a titration-based paradigm (quantitative high-throughput screening or qHTS), where all compounds were tested at multiple concentrations for their effect on cell viability. Concentration-response curves (CRCs) were derived directly from the primary screen, and both potency and efficacy values were used to identify compounds with robust bioactivity profiles. We screened the NIH Chemical Genomics Center (NCGC) Pharmaceutical Collection (NPC) and Mechanism Interrogation Plate (MIPE) small molecule collections of approved and investigational compounds against these cell lines; and measured metabolically active cells after 48 hours of compound treatment as a proxy for cell viability.
Assay Submitter: Nathalia J. Martinez, National Center for Advancing Translational Sciences, National Institutes of Health, Rockville, MD, USA; email: natalia.martinez@nih.gov
[1] Shen, M et al. Quantitative high-throughput phenotypic screening of pediatric cancer cell lines identifies multiple opportunities for drug repurposing. Oncotarget 2017 Dec 19;9(4):4758-4772. PMID 29435139.
The cells were obtained from University of North Carolina (UNC), Pediatric Preclinical Testing Program (PPT), and Coriell Institute (CI).
qHTS cell viability assay:
Cells were assayed in growth media at a density of 500-1,000 cells/well. Five microliters of cells were dispensed into 1,536-well, white, solid-bottom, TC-treated plates (Greiner Bio One) using a multidrop dispenser and incubated at 37 degrees C, 5% CO2, under a humidified atmosphere for 5 hours. Twenty-three nanoliters of compounds and controls (neutral control DMSO or positive control bortezomib at final concentration of 2.3 µM) were subsequently transferred by Kalypsys pintool. For primary screens, the MIPE collection was tested at 11-point dilutions (final concentrations range from 0.78 nM to 46 µM) and the NPC collection at 8-point dilutions (final concentrations range from 0.59 nM to 46 µM). Compounds tested in follow-up screens were assayed at 11-point dilutions. Cells were incubated for 48 hours, followed by addition of 3 uL of CellTiter-Glo (Promega). After a 15 min incubation at room temperature, samples were analyzed for luminescence intensity using a ViewLux High-throughput CCD imager equipped with clear filters.
Potency is the fitted concentration of half-maximal effect.

Compound | Potency | activity change, negative = cytotoxic
CCC(C)n1ncn(-c2ccc(N3CCN(c4ccc(OC[C@H]5CO[C@](Cn6cncn6)(c6ccc(Cl)cc6Cl)O5)cc4)CC3)cc2)c1=O (stereo not given in full) | 1.66 µM (active) | –
CCCS(=O)(=O)Nc1ccc(F)c(C(=O)c2c[nH]c3ncc(Cl)cc23)c1F | 10.5 µM (active) | –
CCOC(=O)C1=C[C@]2(CC)CCCN3CCc4c(n1c1ccccc41)[C@@H]32 | – | -27% (inactive)
COc1ccc(-c2ccc3c(N4CCOC[C@H]4C)nc(N4CCOC[C@H]4C)nc3n2)cc1CO | 0.0083 µM (active) | –
Cc1cn[nH]c1 | – | 22.3% (inactive)
O=C(Nc1cccnc1)N1CCC(Cc2cccc(Oc3ccc(C(F)(F)F)cn3)c2)CC1 | 18.7 µM (active) | –
OC(CCN1CCCCC1)(c1ccccc1)C1CC2C=CC1C2 (stereo not given) | inactive | –
CNCc1ccc(-c2[nH]c3cc(F)cc4c3c2CCNC4=O)cc1 | – | -9.44% (inactive)
O=C(O)CCc1ccc(NCc2cccc(Oc3ccccc3)c2)cc1 | – | 3.87% (inactive)
CN1CCN(CCCN2c3ccccc3Sc3ccc(C(F)(F)F)cc32)CC1 | 18.7 µM (active) | –
Cc1cnc(NC(=O)C2=C(O)c3ccccc3S(=O)(=O)N2C)s1 | inactive | –
O=C(C=Cc1ccc(/C=C/C(=O)Nc2ccc(C3=NCCN3)cc2)cc1)Nc1ccc(C2=NCCN2)cc1 | – | 21.1% (inactive)
CC(c1cc2ccccc2s1)N(O)C(N)=O (stereo not given) | inactive | –
CC(C)(C)NCC(O)c1ccc(O)c(CO)c1 (stereo not given) | inactive | –
O=C(O)COCCN1CCN(C(c2ccccc2)c2ccc(Cl)cc2)CC1 (stereo not given) | inactive | –
Cc1cc2c(C(C)C)c(O)c(O)c(C=O)c2c(O)c1-c1c(C)cc2c(C(C)C)c(O)c(O)c(C=O)c2c1O | 4.22 µM (active) and 3.72 µM (active) | –
CCCCCCCc1ccc(CCc2cccc(O)c2C(=O)O)cc1 | 23.5 µM (active) | –
Clc1cccc(Cl)c1NC1=NCCN1 | inactive | –
Cc1[nH]c(=O)c(C#N)cc1-c1ccncc1 | inactive | –
CS(=O)(=O)c1cccc(CNc2nc(Nc3ccc4c(c3)CCC(=O)N4)ncc2C(F)(F)F)c1 | 10.5 µM (active) | –

Compound | Potency | activity change, negative = cytotoxic
CCC(C)N(C)C(=O)c1cc2ccccc2c(-c2ccccc2Cl)n1 (stereo not given) | – | 3.26% (inactive)
CCCc1nc2c(C)cc(-c3nc4ccccc4n3C)cc2n1Cc1ccc(-c2ccccc2C(=O)O)cc1 | inactive | –
CCCCNc1cc(C(=O)O)cc(S(N)(=O)=O)c1Oc1ccccc1 | inactive | –
NC(=O)c1ccc(-c2nc(-c3ccc4c(c3)OCO4)c(-c3ccccn3)[nH]2)cc1 | – | -1.41% (inactive)
COc1cc2nccc(Oc3ccc(NC(=O)NC4CC4)c(Cl)c3)c2cc1C(N)=O | 0.526 µM (active) | –
Oc1cccc(-c2nc(N3CCOCC3)c3oc4ncccc4c3n2)c1 | 0.0855 µM (active) | –
OCCn1cc(-c2cnc3nnn(Cc4ccc5ncccc5c4)c3n2)cn1 | 0.0059 µM (active) | –
CCOc1ccn(-c2ccc(F)cc2)c(=O)c1C(=O)Nc1ccc(Oc2ccnc(N)c2Cl)c(F)c1 | 0.059 µM (active) | –
CCOc1cc(N2CCC(O)CC2)ccc1Nc1ncc2c(n1)N(C)c1ccccc1C(=O)N2C | 0.132 µM (active) | –
C1COC(NC(C2CC2)C2CC2)=N1 | inactive | –
Cc1ccc(N(CC2=NCCN2)c2cccc(O)c2)cc1 | – | -19.2% (inactive)
CCC(C)(C)C(=O)O[C@H]1C[C@@H](C)C=C2C=C[C@H](C)[C@H](CC[C@@H]3C[C@@H](O)CC(=O)O3)[C@H]21 | 3.35 µM (active) and 14.8 µM (active) | –
NC(N)=NC(=O)c1nc(Cl)c(N)nc1N | inactive | –
CCCn1c(=O)c2[nH]c(C34CC5CC3C[C@@H](C5)C4)nc2n(CCC)c1=O | 16.6 µM (active) | –
NS(=O)(=O)c1cc2c(cc1Cl)NC=NS2(=O)=O | inactive | –
NC(=O)C1CCCc2c1[nH]c1ccc(Cl)cc21 (stereo not given) | – | -9.11% (inactive)
Cn1cnc2c(F)c(Nc3ccc(Br)cc3Cl)c(C(=O)NOCCO)cc21 | – | 12% (inactive)
CCc1cncnc1N1CCN(Cc2nc3ccc(C(F)(F)F)cc3[nH]2)CC1 | – | -20.7% (inactive)
CNC(=O)c1ccc(C)c(-n2c(C)cc(OCc3ccc(F)cc3F)c(Br)c2=O)c1 | – | -18.4% (inactive)
O=c1[nH]c(-c2ccc(C(F)(F)F)cc2)nc2c1CSCC2 | – | -5.83% (inactive)

Source: PubChem BioAssay (NCATS)
